tim10-1 inh = growth inhibitors of tim10-1 mutant yeast; S. cerevisiae tim10-1 ts strain growth, BacTiter-Glo, 24 h; AID 463190; inhibition, % at 20 µM; actives 2.2% (n = 330,000);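 active = inhibition of at least 40%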;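 also: mutant grown at 25 °C; 0% = DMSO wells with yeast and 100% = wells holding no yeast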
V-ATPase pH = alters yeast V-ATPase proton transport; S. cerevisiae, pHLuorin cytosolic pH fluorescence; actives 0.37% (n = 350,000); AID 504577; response, % at 10 µM; in the data active = response mostly above about 7.3%, no sharp cut-off; inactive = mostly below about 5.4%; also: actives read high
NLRP3 yeast inh = inhibitors of NALP3 inflammasome in yeast; Yeast reconstituted NLRP3/ASC/caspase-1, beta-gal luminescence, 24 h; inhibition, % at 10 µM; actives 0.39% (n = 330,000); AID 2825;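 active = inhibition of 50% or more; inactive = inhibition below 50%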;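 also: plate controls were induced DMSO wells for no effect and uninduced yeast grown without galactose for full effect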
tim23-1 inh = inhibits growth of tim23-1 mutant yeast. S. cerevisiae tim23-1 growth, BacTiter-Glo luminescence, 24 h. AID 463212. inhibition, % at 20 µM. actives 1.3% (n = 330,000);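 active = growth inhibition of the mutant yeast at or above 50%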;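 also: temperature-sensitive mutant grown at 25 °C; plate controls were DMSO-treated mutant yeast for no effect and medium wells lacking yeast for full effect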
TIM10 inh = TIM10 yeast growth inhibition; S. cerevisiae TIM10 strain growth, BacTiter-Glo luminescence, 24 h; inhibition, % at 10 µM; actives 1.4% (n = 330,000); AID 463195;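 active = inhibition of 40% or more at the single tested concentration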;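 also: wild-type TIM10 isogenic control strain grown at permissive 25 °C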
NALP1 inh = NALP1 inhibition. S. cerevisiae NALP1/ASC/caspase-1 growth, X-gal OD620, 72 h. inhibition, % at 10 µM. actives 0.61% (n = 280,000). AID 2071; in the data active = inhibition mostly above about 24%, no sharp cut-off; inactive = mostly below about 32%
tim10-1 conf = tim10-1 yeast growth inhibition, confirmed; S. cerevisiae tim10-1 ts strain growth, BacTiter-Glo, 24 h; shares compounds with tim10-1 inh; inhibition, % at 20 µM; AID 463213; actives 56% (n = 7,400);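 active = inhibition of yeast growth at or above a set limit in either of two repeat tests at 20 µM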;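 also: tim10-1 mutant grown at permissive 25 °C to find synthetic lethal compounds; 0% = DMSO yeast wells and 100% = medium wells without yeast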
* hit, by the source's call; · = not tested or not shown; ! = not confirmed by another sample. An excerpt weighted towards active compounds, which were near 4.2% of everything screened.

SMILES	tim10-1 inh	V-ATPase pH	NLRP3 yeast inh	tim23-1 inh	TIM10 inh	NALP1 inh	tim10-1 conf
OC(c1cccc(OCc2ccccc2)c1)c1nnc(-c2ccccc2)o1 (centres undefined)	44.0*	1.7	-5.2	17.2	16.4	19.6	27.8
Cc1ccccc1N1CCN(S(=O)(=O)c2nnc(NC(=O)c3ccco3)s2)CC1	46.3*	-3.8	9.9	34.8	31.4	13.0	9.3
O=C(CCN1CCN(c2ccccc2)CC1)c1ccc(Br)cc1	44.7*	8.3	11.2	17.3	-9.7	-18.0	29.1
CCN(CCC(=O)Nc1cc([N+](=O)[O-])ccc1OC)Cc1ccccc1	23.9	-0.8	12.0	8.9	14.3	25.0	·
O=C(NCCCNc1ccc(C(F)(F)F)cc1[N+](=O)[O-])c1ccc(Cl)cc1	45.9*	-1.8	37.6	8.9	-3.9	-9.2	-2.2
CCC1CCCCN1CCCNC(=O)CSc1nc2nc(C)c(Cc3ccc(C)cc3)c(C)n2n1 (centres undefined)	-8.9	-0.7	16.2	12.6	7.0	22.0	·
Cc1cccc(/C(N)=N/OC(=O)CCCN2C(=O)c3ccccc3C2=O)c1	15.3	-11.0	20.0	27.7	2.1	9.7	·
C=CCOC(=O)C1=C(C)OC(N)=C(C#N)C1c1c(C)nn(-c2ccccc2)c1Cl (centres undefined)	37.1	2.5	-5.5	41.4	3.5	-7.2	·
Cc1ccc(-n2c(Cc3cccn3C)nnc2SCC(=O)N2CCc3ccccc32)cc1	42.6*	-2.1	11.6	34.7	32.7	-7.6	22.3
COc1ccc(/C(=C/c2ccc(OC(F)F)c(OC)c2)C(=O)O)cc1OC	15.7	0.0	-4.5	6.6	-4.4	14.4	·
COc1ccccc1C(=O)Nc1ccc(S(=O)(=O)N2CCCCC2)cc1	48.0*	-0.2	8.3	12.6	25.7	7.9	39.8*
Cc1cccc2[nH]c3c(N4CCC5(CC4)OCCO5)ncnc3c12	50.7*	-1.6	2.1	32.8	22.4	-24.8	32.0*
COCCN(CCOC)CC(O)COC(c1ccccc1)c1ccccc1 (centres undefined)	0.9	-2.3	-26.5	5.0	-12.4	-6.7	·
COc1ccc(CNC(=O)Cn2nc(C(F)(F)F)c3c2CCC3)cc1	41.8*	1.5	5.8	27.7	21.0	20.0	21.4
O=C(Cc1ccccc1F)c1ccc(O)cc1O	43.2*	-1.1	7.2	49.7	22.0	-4.0	31.2*
COc1ccc(N2CCN(C(=O)CSc3ccc([N+](=O)[O-])cc3)CC2)cc1	10.4	-1.3	23.4	33.7	-12.8	-3.2	·
CCOC(=O)c1sc(-c2ccc(F)cc2)cc1N	42.4*	0.2	-41.1	45.5	26.8	-29.8	38.7*
COCCN1Cc2cccc(C(=O)Nc3ccc(C)cc3)c2C1=O	43.4*	0.1	13.4	23.2	17.3	11.9	28.1
Cc1ccc(-n2ncc3c2CC(C)(C)CC3NC(=O)c2ccccn2)cc1 (centres undefined)	53.4*	4.7	8.7	49.2	13.4	11.9	12.3
c1ccc(-c2csc(N3CCCCCC3)n2)cc1	10.0	-0.7	-4.5	19.1	18.1	34.6	·
Cc1ccc(CCNC(=O)C2CCN(S(=O)(=O)N3CCC4(CC3)OCCO4)CC2)cc1	24.7	0.7	0.8	15.0	7.8	-4.5	·
C=CCOC(=O)/C(=C\c1ccccc1)NC(=O)c1ccc(C)cc1	40.3*	·	-17.2	21.4	25.0	10.8	26.6
Cc1nnc(SCc2nc3ccccc3s2)n1N	7.9	1.4	5.3	4.3	9.2	-18.9	·
Cc1ccc(C(=O)Nc2ccc(S(=O)(=O)N3CCOCC3)cc2)cc1C	40.6*	-1.4	20.3	34.7	29.5	17.3	14.7
CCOC(=O)C1CCN(c2c(NCCCN3CCN(Cc4ccccc4)CC3)c(=O)c2=O)CC1	5.0	-1.8	-6.8	13.2	-0.2	18.2	·
S=c1[nH]nc(-c2ccncc2)n1/N=C/C=C/c1ccccc1	15.8	0.6	22.0	12.4	14.8	-7.3	·
COc1cc(NC(=O)c2ccc3c(c2)OCO3)ccc1NC(=O)C(C)C	15.5	4.2	7.6	2.5	1.1	12.4	·
Cn1nnc(NC(=S)NC(=O)c2cc(Cl)ccc2Cl)n1	40.7*	1.9	17.1	40.7	10.8	-9.6	0.3
